The text below walks through data of PubChem BioAssay (NCI).

This is part of a sample that, as a whole, favours compounds with a hit. Of some 79,000 tested, about 15% had one in any assay. Unmarked numbers belong to inactive results. Calls of active or inactive are those of the source. No stated cut-off is given here; in the data, active means growth inhibition above about 70%; inactive means the rest.

A short description of experiment [1]: NCI Yeast Anticancer Drug Screen. Data for the rad50 strain (AID 155).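 Further: 0% = growth of vehicle-only cultures of the same strain.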 The note with it: S. cerevisiae rad50 strain growth inhibition, stronger effect = higher value. A digest of the protocol:
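Readout: growth inhibition relative to vehicle-treated cultures. Compound exposure was carried out in a genetically defined yeast strain deficient in DNA damage repair.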

Experiment [2] can be described thus: NCI Yeast Anticancer Drug Screen. Data for the mec2-1 strain (AID 157). The following applies: S. cerevisiae mec2-1 strain, stronger effect = higher value. An outline of the steps: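 Strain: mec2-1 (DNA repair/cell cycle alteration). Compound exposure, then growth measured; inhibition expressed relative to vehicle.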
The nature of experiment [3]: NCI Yeast Anticancer Drug Screen. Data for the sgs1 mgt1 strain (AID 161).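 Further: 0% = growth of cultures given vehicle only.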 The following applies: S. cerevisiae sgs1 mgt1 strain, stronger effect = higher value. A digest of the protocol:
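Genetically altered yeast, compound exposure, growth inhibition relative to vehicle.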

Experiment [4] is described as follows: NCI Yeast Anticancer Drug Screen. Data for the cln2 rad14 strain (AID 165).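 Further: 0% = growth equal to vehicle treated cultures.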 The note with it: S. cerevisiae cln2 rad14 strain, stronger effect = higher value. An outline of the steps: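 Compounds are applied to the cln2 rad14 yeast strain, and growth is then compared with that of vehicle-treated cultures to give inhibition.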
Experiment [5] can be described thus: NCI Yeast Anticancer Drug Screen. Data for the bub3 strain (AID 167). The note with it: S. cerevisiae bub3 mutant strain, stronger effect = higher value. A digest of the protocol:
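Readout: yeast growth inhibition, expressed relative to vehicle-only wells. The test organism is a mutant strain from a panel with lesions in DNA repair or checkpoint genes.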

The nature of experiment [6]: NCI Yeast Anticancer Drug Screen. Data for the mlh1 rad18 strain (AID 175). The note with it: S. cerevisiae mlh1 rad18 strain growth inhibition, stronger effect = higher value. A digest of the protocol:
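Read-out is yeast growth inhibition, calculated against vehicle-only controls. The compound was applied to a strain engineered with DNA damage repair alterations.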

[7] abbreviates: at 5.0 µM (retest, dose inferred, filed as 0.5).
[8] abbreviates: at 50.0 µM (retest, dose inferred, filed as 5.0).

On to `NC(=S)n1nc(-c2ccccc2)c(N=Nc2ccccc2Cl)c1-c1ccccc1`, for which the growth inhibition in experiment [1] (setting [7]) is 3%; in experiment [1] (setting [8]), 84% (active); in experiment [1] (at 50.0 µM) it was 94.8% (active); in experiment [2] (setting [7]), 0%; in experiment [2] (setting [8]), 58%; in experiment [2] (at 50.0 µM), 55.5%. Also, the growth inhibition in experiment [3] (setting [7]) is 1%; in experiment [3] (setting [8]) it was 83% (active); in experiment [3] (at 50.0 µM), 72.9% (active); in experiment [4] (setting [7]), 21%; in experiment [4] (setting [8]), 92% (active); in experiment [4] (at 50.0 µM), 73.9% (active). The growth inhibition is 16% in experiment [5] (setting [7]); 92% (active) in experiment [5] (setting [8]); 93.7% (active) in experiment [5] (at 50.0 µM); 2% in experiment [6] (setting [7]); 71% (active) in experiment [6] (setting [8]); 90.6% (active) in experiment [6] (at 50.0 µM).

In the case of `N#CC(/C=C/c1ccccc1)(NO)Nc1cccc(Cl)c1` (stereo not given), the growth inhibition in experiment [1] (setting [7]) was 6%; in experiment [1] (setting [8]), 98% (active); in experiment [1] (at 50.0 µM), 99.2% (active); in experiment [2] (setting [7]) it was 32%; in experiment [2] (setting [8]) it was 99% (active); in experiment [2] (at 50.0 µM), 99.6% (active). In addition, the growth inhibition in experiment [3] (setting [7]) is 39%; in experiment [3] (setting [8]) it was 99% (active); in experiment [3] (at 50.0 µM), 99.1% (active); in experiment [4] (setting [7]), 10%; in experiment [4] (setting [8]), 99% (active); in experiment [4] (at 50.0 µM), 98.8% (active). In addition, the growth inhibition in experiment [5] (setting [7]) was 29%; in experiment [5] (setting [8]), 99% (active); in experiment [5] (at 50.0 µM) it was 99.5% (active); in experiment [6] (setting [7]), 23%; in experiment [6] (setting [8]), 99% (active); in experiment [6] (at 50.0 µM), 99.5% (active).

In the case of `CCn1c2ccc(N)cc2c2c(N)c(-n3cccc3)ccc21`, the growth inhibition in experiment [1] (setting [7]) was 1%; in experiment [1] (setting [8]) it was 61%; in experiment [1] (at 50.0 µM), 94.5% (active); in experiment [2] (setting [7]) it was 3%; in experiment [2] (setting [8]) it was 54%; in experiment [2] (at 50.0 µM) it was 64.2%. Moreover, the growth inhibition in experiment [3] (setting [7]) is -7%; in experiment [3] (setting [8]), 71% (active); in experiment [3] (at 50.0 µM), 97.5% (active); in experiment [4] (setting [7]), -6%; in experiment [4] (setting [8]) it was 50%; in experiment [4] (at 50.0 µM), 61.9%. The growth inhibition in experiment [5] (setting [7]) was -2%; in experiment [5] (setting [8]), 86% (active); in experiment [5] (at 50.0 µM) it was 87.5% (active); in experiment [6] (setting [7]), 4%; in experiment [6] (setting [8]), 57%; in experiment [6] (at 50.0 µM) it was 91.5% (active).

Consider `CC(C)C[P+](c1ccccc1)(c1ccccc1)c1ccccc1`, for which the growth inhibition in experiment [1] (setting [7]) is 0%; in experiment [1] (setting [8]) it was 23%; in experiment [1] (at 50.0 µM) it was 62.6%; in experiment [2] (setting [7]), -3%; in experiment [2] (setting [8]), 54%; in experiment [2] (at 50.0 µM), 58.9%. Also, the growth inhibition in experiment [3] (setting [7]) was -34%; in experiment [3] (setting [8]), 9%; in experiment [3] (at 50.0 µM), 50.6%; in experiment [4] (setting [7]), -5%; in experiment [4] (setting [8]) it was 10%; in experiment [4] (at 50.0 µM), 49.5%. Moreover, the growth inhibition was -7% in experiment [5] (setting [7]); 24% in experiment [5] (setting [8]); 54.2% in experiment [5] (at 50.0 µM); 12% in experiment [6] (setting [7]); 45% in experiment [6] (setting [8]); 73.9% (active) in experiment [6] (at 50.0 µM).

In the case of `N=c1ccc2c(c1)[nH]c1c3ccccc3[nH]c3cccc2c31`, the growth inhibition in experiment [1] (setting [7]) was 81% (active); in experiment [1] (setting [8]), 98% (active); in experiment [1] (at 50.0 µM) it was 81.8% (active); in experiment [2] (setting [7]), 27%; in experiment [2] (setting [8]) it was 98% (active); in experiment [2] (at 50.0 µM) it was 84% (active). In addition, the growth inhibition in experiment [3] (setting [7]) was 23%; in experiment [3] (setting [8]), 98% (active); in experiment [3] (at 50.0 µM), 89.1% (active); in experiment [4] (setting [7]) it was 21%; in experiment [4] (setting [8]) it was 98% (active); in experiment [4] (at 50.0 µM), 90% (active). The growth inhibition in experiment [5] (setting [7]) was 18%; in experiment [5] (setting [8]), 98% (active); in experiment [5] (at 50.0 µM), 88.3% (active); in experiment [6] (setting [7]), 33%; in experiment [6] (setting [8]), 97% (active); in experiment [6] (at 50.0 µM), 87% (active).

On to `c1ccc2nc(C[n+]3cccc4ccccc43)ccc2c1`, for which the growth inhibition is 86% (active) in experiment [1] (setting [7]); 99% (active) in experiment [1] (setting [8]); 97.5% (active) in experiment [1] (at 50.0 µM); 73% (active) in experiment [2] (setting [7]); 99% (active) in experiment [2] (setting [8]); 97.8% (active) in experiment [2] (at 50.0 µM). The growth inhibition in experiment [3] (setting [7]) is 70% (active); in experiment [3] (setting [8]), 97% (active); in experiment [3] (at 50.0 µM), 58.4%; in experiment [4] (setting [7]), 72% (active); in experiment [4] (setting [8]), 99% (active); in experiment [4] (at 50.0 µM) it was 80% (active). In addition, the growth inhibition is 64% in experiment [5] (setting [7]); 98% (active) in experiment [5] (setting [8]); 97.9% (active) in experiment [5] (at 50.0 µM); 73% (active) in experiment [6] (setting [7]); 98% (active) in experiment [6] (setting [8]); 97.1% (active) in experiment [6] (at 50.0 µM).

As for `O=C(NCCc1c(-c2ccccc2)[nH]c2ccccc12)C(F)(F)C(F)(F)F`, the growth inhibition is 21% in experiment [1] (setting [7]); 21% in experiment [1] (setting [8]); 86.5% (active) in experiment [1] (at 50.0 µM); 1% in experiment [2] (setting [7]); 1% in experiment [2] (setting [8]); 91% (active) in experiment [2] (at 50.0 µM). For the same compound, the growth inhibition in experiment [3] (setting [7]) was 33%; in experiment [3] (setting [8]), 33%; in experiment [3] (at 50.0 µM) it was 84.8% (active); in experiment [4] (setting [7]), 4%; in experiment [4] (setting [8]), 4%; in experiment [4] (at 50.0 µM) it was 81.6% (active). For the same compound, the growth inhibition in experiment [5] (setting [7]) was 5%; in experiment [5] (setting [8]), 5%; in experiment [5] (at 50.0 µM) it was 79% (active); in experiment [6] (setting [7]), 23%; in experiment [6] (setting [8]), 23%; in experiment [6] (at 50.0 µM) it was 30.1%.

As to `COC(=O)c1ccc(CSc2ccc(OC)cc2)cc1`, the growth inhibition was 16% in experiment [1] (setting [7]); 84% (active) in experiment [1] (setting [8]); 88.5% (active) in experiment [1] (at 50.0 µM); -14% in experiment [2] (setting [7]); 75% (active) in experiment [2] (setting [8]); 83.2% (active) in experiment [2] (at 50.0 µM). Further, the growth inhibition in experiment [3] (setting [7]) is 8%; in experiment [3] (setting [8]), 92% (active); in experiment [3] (at 50.0 µM), 88.3% (active); in experiment [4] (setting [7]), 2%; in experiment [4] (setting [8]), 83% (active); in experiment [4] (at 50.0 µM), 80.9% (active). The growth inhibition in experiment [5] (setting [7]) was 1%; in experiment [5] (setting [8]) it was 80% (active); in experiment [5] (at 50.0 µM) it was 85.2% (active); in experiment [6] (setting [7]), -21%; in experiment [6] (setting [8]), 91% (active); in experiment [6] (at 50.0 µM) it was 85.3% (active).

On to `Cc1c(O)ccc2c1OCC(c1ccc(Cl)cc1)C2` (stereo not given), for which the growth inhibition in experiment [1] (setting [7]) was -19%; in experiment [1] (setting [8]), 72% (active); in experiment [1] (at 50.0 µM) it was 87.9% (active); in experiment [2] (setting [7]) it was 0%; in experiment [2] (setting [8]) it was 13%; in experiment [2] (at 50.0 µM), 70.2% (active). For the same compound, the growth inhibition in experiment [3] (setting [7]) was -7%; in experiment [3] (setting [8]), 21%; in experiment [3] (at 50.0 µM), 72.8% (active); in experiment [4] (setting [7]), 10%; in experiment [4] (setting [8]), 39%; in experiment [4] (at 50.0 µM), 78.5% (active). For the same compound, the growth inhibition in experiment [5] (setting [7]) is 32%; in experiment [5] (setting [8]) it was 85% (active); in experiment [5] (at 50.0 µM) it was 92.9% (active); in experiment [6] (setting [7]), -10%; in experiment [6] (setting [8]), 43%; in experiment [6] (at 50.0 µM), 94.2% (active).

Turning to `O=C1c2ccccc2C(=O)c2c1cccc2[N+](=O)[O-]`, the growth inhibition is 84% (active) in experiment [1] (setting [7]); 90% (active) in experiment [1] (setting [8]); 90.9% (active) in experiment [1] (at 50.0 µM); 67% in experiment [2] (setting [7]); 86% (active) in experiment [2] (setting [8]); 73% (active) in experiment [2] (at 50.0 µM). Moreover, the growth inhibition in experiment [3] (setting [7]) is 80% (active); in experiment [3] (setting [8]) it was 88% (active); in experiment [3] (at 50.0 µM), 86% (active); in experiment [4] (setting [7]) it was 69%; in experiment [4] (setting [8]) it was 86% (active); in experiment [4] (at 50.0 µM) it was 85.2% (active). The growth inhibition is 82% (active) in experiment [5] (setting [7]); 88% (active) in experiment [5] (setting [8]); 71.4% (active) in experiment [5] (at 50.0 µM); 85% (active) in experiment [6] (setting [7]); 90% (active) in experiment [6] (setting [8]); 83.8% (active) in experiment [6] (at 50.0 µM).
